Screening results deposited in PubChem BioAssay by National Center for Advancing Translational Sciences (NCATS).
Pf growth 96h – P. falciparum growth inhibition at 96 hour, primary screen for plastid delayed-death inhibitors; P. falciparum luciferase reporter growth, 96 h; Potency, µM (doses to about 28.7 µM), for the others: top-dose activity change, negative = inhibition, hits mostly inhibitors; hit rate 6.9% among 320,000; AID 504834; active means well fitted inhibition curve with a large enough effect; inconclusive means small, poorly fitted or top-dose-only effect, or another doubt; inactive means no such curve, though single readings can be large or run the other way; further: on the % scale 0 is the no-effect control and ±100 the full control effect
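Cell-based qHTS: luciferase-tagged P. falciparum in erythrocytes (2% hematocrit, 0.05% parasitemia final) incubated with compounds for 96 hours, 37 C, 5% CO2; luciferase detection reagent then added and luminescence measured.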
RE007 growth inh – less growth of the S. pombe RE007 Vpr strain | S. pombe RE007 Vpr strain, BacTiter-Glo ATP luminescence, 24 h | Potency, µM (doses to about 92.2 µM), inactives show at the highest dose activity change, negative = less growth, most hits filed as inhibitors | hit rate 0.21% among 360,000; active means well fitted falling curve with a large enough effect; inconclusive means small, poorly fitted or top-dose-only effect; inactive means no such curve, though single readings can be large or run the other way; further: on the % scale 0 is the no-effect control and ±100 the full control effect; nearly all actives have a fitted effect of over 50% in size
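Fission yeast strain RE007, carrying one chromosomally integrated HIV-1 vpr copy, was seeded at OD 0.01 in PMG+AL medium with 23 nL pinned compound. After 24 h at 30 °C and 99% humidity, viability was read by BacTiter-Glo luminescence.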
NS1 inh – influenza NS1 inhibition; Potency, µM (highest dose often 46.1 µM), for the others: at the highest dose activity, positive = more growth; hit rate 0.4% among 270,000; AID 2326; further: actives are rising curves; nearly all actives have a fitted effect of over 50% in size
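In this qHTS, NS1 from influenza A is expressed in budding yeast, where it slows growth. Cells are switched from glucose to 2% galactose medium (pH 6.0, -URA), treated with compound, and growth recovery is read at OD600.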
Pf growth 48h – P. falciparum growth inhibition at 48 hours (one generation). Potency, µM (highest dose often 28.7 µM), for inactives: at the highest dose activity change, negative = inhibition, actives largely listed as inhibitors. P. falciparum luciferase growth in erythrocytes, 48 h. hit rate 5.9% among 310,000. AID 504832; active means well fitted inhibition curve with a large enough effect; inconclusive means small, poorly fitted or top-dose-only effect, or another doubt; inactive means no such curve, though single readings can be large or run the other way; further: on the % scale 0 is the no-effect control and ±100 the full control effect
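Read-out is firefly luciferase luminescence from an integrated reporter in P. falciparum, so falling signal marks reduced parasite growth. Infected erythrocytes were at 2% hematocrit and 0.1% parasitemia (final) in Albumax-supplemented RPMI 1640.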
SARS PLP yeast – SARS-CoV PLP inhibition in yeast; hit rate 0.19% among 330,000; S. cerevisiae expressing SARS-CoV PLpro, growth rescue; Potency, µM (top dose mostly 32.9 µM), inactives show at the highest dose activity, positive = growth rescue, hits mostly activators; further: 0% is about no effect; nearly all actives have a fitted effect of over 55% in size
* = called active by the depositor; ? = inconclusive; · = no result given; [ ] = another dose, or the depositor's remark. Hits are enriched below; roughly 9.5% of the tested compounds scored in any of these assays. Unless noted, the call rests on the fitted dose curve. Potency means the concentration at half of the fitted maximal effect.

SMILES	Pf growth 96h	RE007 growth inh	NS1 inh	Pf growth 48h	SARS PLP yeast
COc1cc2nc(Nc3cccc(F)c3)nc(N)c2cc1OC	?	9%	-1%	0.41µM*	-1%
COc1ccc(NC(=O)c2cnn(-c3ccccc3)c2C)cc1OC	-10%	-5%	-23%	26%	-8%
Cc1ccc(C(=O)CN2C(=O)NC3(CCc4ccccc43)C2=O)s1 (configuration not stated)	?	-22%	·	?	3%
NC(=O)c1nsc(C(=O)N(CC(=O)NC2CCCC2)Cc2ccc3c(c2)OCO3)c1N	-30%	5%	2%	-4%	1%
COc1ccccc1N=Nc1nc(-c2ccccc2)c(-c2ccccc2)[nH]1	2.3µM*	1%	-8%	13%	1%
O=c1c2ccccc2nc(-c2ccco2)n1-c1ccncc1	?	16%	-5%	15%	3%
O=C(Cc1ccccc1)N1CCN(Cc2ccccc2Cl)CC1	4.1µM*	-1%	-1%	9%[0.00184 µM]	0%
COc1ccc(N(CC(=O)N2CCN(Cc3ccccc3)CC2)S(=O)(=O)c2ccccc2)cc1	5.9µM*	10%	-19%	?	1%
CN(C)C(=O)c1ccc(-c2cc(C(F)(F)F)n(C)n2)s1	22%	5%	-5%	11%	-1%
CNC[C@@H](C)NC[C@@H](Cc1ccccc1)NCCc1ccccc1	2.9µM*	2%	5%	?	-1%
COCCNC(=O)C1(C)CCCN(Cc2ccc(-n3ccnc3)cc2)C1 (configuration not stated)	·	-20%[18.4 µM]	·	·	·
Brc1ccc2ncc(Br)cc2c1	-20%	0%	-4%	-7%	17%
C#CCOCCOCCOCCNc1nc(N2CCOCC2)nc(N2CCN(C(=O)CCCCCCCCCCNC(=O)[C@H](CO)n3cc(CCCCCN)nn3)CC2)n1	0.83µM*	-23%	·	0.33µM*	-26%
COc1cccc(CN(C)C(=O)CSc2nc3ccccc3[nH]2)c1OC	0%	-22%	-5%	-10%	0%
C[C@H]1[C@H](NC(=O)/C(=N/OC(C)(C)C(=O)O)c2csc(N)n2)C(=O)N1S(=O)(=O)O (stereo in doubt)	-7%[12.8 µM]	·	·	-11%[12.8 µM]	·
COc1ccc(N(CC(=O)N2CCN(c3cccc(Cl)c3)CC2)S(=O)(=O)c2c(C)noc2C)cc1	?	1%	25%	10µM*	0%
COc1cc(/C=N/N2C(C)CCCC2C)cc(OC)c1O (configuration not stated)	-1%	4%	?	-19%	-1%
CCN(CC(=O)Nc1cc(Cl)ccc1C)C(=O)Cc1sc(C)nc1-c1ccc(F)cc1	4.7µM*	-2%	·	?	-6%
C[N+]12CCC(CC1)C(C(O)(c1ccccc1)c1cccs1)C2 (configuration not stated)	2.6µM*	-7%	-2%	12µM*	-1%
COc1cc2nc(N3CCN(C(=O)OCc4ccccc4)[C@H](C(=O)NC(C)(C)C)C3)nc(N)c2cc1OC	5.2µM*	-4%	·	2.9µM*	·
COc1ccc(C2NCCc3c2[nH]c2ccccc32)cc1CN1CCc2cc(OC)c(OC)cc2C1C (configuration not stated)	?	-13%	-1%	1.7µM*	-1%
COCCCn1c(=NC(C)=O)c(C#N)cc2c(=O)n3cccc(C)c3nc21	?	-7%	-2%	3%	0%
O=C(c1sc(N2CCOCC2)nc1-c1ccccc1)N1CCCCC1	-6%	-4%	-9%	-10%	14%
C=CCNC(=S)N1CCC(C(=O)c2ccc(C)cc2)CC1	16%	7%	-12%	6%[0.00184 µM]	-3%
CCCCn1c(N)c(N(CC(C)C)C(=O)CSc2nnc(C)n2-c2ccccc2)c(=O)[nH]c1=O	·	-12%	·	·	·
Cc1ccccc1NC(=O)Cc1nc(COC(=O)c2cccc([N+](=O)[O-])c2)cs1	4.1µM*	5%	26%	-9%	-1%
O=c1c2ccccc2nc(-c2ccco2)n1-c1nc2ccccc2s1	1µM*	16%	17%	0%	6%
COc1ccc2oc(=N)c(C(=O)Nc3cccc(C)c3C)cc2c1	?	1%	1%	39%	12%
COc1ccc(-c2cc(C(F)(F)F)n3nc(C(=O)Nc4cc(C)on4)cc3n2)cc1OC	2%	13%	-42%	?	2%
